# “And” between values parts separate entries of the source, which are not always exact repeats. Identical values can stand only once. Inconclusive results are not listed. Unmarked numbers belong to inactive results. Some of the results follow. The source made the active and inactive calls. Unless noted, calls come from the whole dose curve; as a rule, active = well fitted curve in the direction sought with a large enough effect; inconclusive = small, poorly fitted or top-dose-only effect, or another doubt; inactive = no such curve, though single readings can be large; an effect the other way counts as inactive or inconclusive.
# Experiments:
# [1] = target: Glucocorticoid receptor (Homo sapiens) (UniProt P04150); assay: qHTS assay for small molecule agonists of glucocorticoid receptor signaling (AID 588532; active = well fitted curve in the direction sought with a large enough effect in the signal ratio, with a control signal flat; the % refers to the signal ratio;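 note: 100% = dexamethasone at 0.1 µM and 0% = DMSO only wells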); conditions: HeLa MMTV-bla, beta-lactamase ratio, agonist, 18 h; stronger effect = higher value; percent of dexamethasone control, DMSO zero
# Sequence of Glucocorticoid receptor (Homo sapiens) (P04150 whole entry, looked up): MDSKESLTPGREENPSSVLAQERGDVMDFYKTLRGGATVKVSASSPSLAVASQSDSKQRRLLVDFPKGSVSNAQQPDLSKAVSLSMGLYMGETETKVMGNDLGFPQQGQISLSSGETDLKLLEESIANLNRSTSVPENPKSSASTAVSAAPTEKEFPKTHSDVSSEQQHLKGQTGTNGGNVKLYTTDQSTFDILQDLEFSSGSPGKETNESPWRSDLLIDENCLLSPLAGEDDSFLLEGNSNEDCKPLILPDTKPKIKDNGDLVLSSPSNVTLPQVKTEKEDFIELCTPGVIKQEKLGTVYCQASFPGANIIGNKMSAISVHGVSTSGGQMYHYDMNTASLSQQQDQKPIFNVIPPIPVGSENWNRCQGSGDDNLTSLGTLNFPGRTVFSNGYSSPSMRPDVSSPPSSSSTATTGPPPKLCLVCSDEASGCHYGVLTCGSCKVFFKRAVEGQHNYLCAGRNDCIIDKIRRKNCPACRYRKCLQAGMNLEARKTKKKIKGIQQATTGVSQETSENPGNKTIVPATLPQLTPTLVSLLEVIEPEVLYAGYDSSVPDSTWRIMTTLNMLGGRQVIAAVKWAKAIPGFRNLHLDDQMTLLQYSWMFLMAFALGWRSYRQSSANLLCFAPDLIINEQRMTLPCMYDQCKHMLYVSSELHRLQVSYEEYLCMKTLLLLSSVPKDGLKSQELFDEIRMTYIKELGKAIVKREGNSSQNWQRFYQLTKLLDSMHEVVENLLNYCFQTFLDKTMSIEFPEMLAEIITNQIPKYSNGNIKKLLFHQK
# Procedure, shortened: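 MMTV-bla HeLa, beta-lactamase reporter; medium with 1% charcoal/dextran-stripped FBS; cpds up to 92 uM, 18 h, 37 C; CCF4 readout 460/530 nm; Hill fit → EC50, efficacy vs 0.1 uM dexamethasone = 100%.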
# [2] = target: Peroxisome proliferator-activated receptor gamma (Homo sapiens) (UniProt P37231); assay: qHTS assay for small molecule agonists of peroxisome proliferator-activated receptor gamma signaling (AID 588536; active = well fitted curve in the direction sought with a large enough effect in the signal ratio, with a control signal flat, not every such curve was filed as active; the % refers to the signal ratio;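 note: 0% = DMSO basal wells and 100% = rosiglitazone at 2 µM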); conditions: HEK293 PPARg-UAS-bla, beta-lactamase ratio, 16 h, percent of rosiglitazone response, DMSO as zero; series mostly up to 76.7 µM
# Sequence of Peroxisome proliferator-activated receptor gamma (Homo sapiens) (P37231 whole entry, looked up): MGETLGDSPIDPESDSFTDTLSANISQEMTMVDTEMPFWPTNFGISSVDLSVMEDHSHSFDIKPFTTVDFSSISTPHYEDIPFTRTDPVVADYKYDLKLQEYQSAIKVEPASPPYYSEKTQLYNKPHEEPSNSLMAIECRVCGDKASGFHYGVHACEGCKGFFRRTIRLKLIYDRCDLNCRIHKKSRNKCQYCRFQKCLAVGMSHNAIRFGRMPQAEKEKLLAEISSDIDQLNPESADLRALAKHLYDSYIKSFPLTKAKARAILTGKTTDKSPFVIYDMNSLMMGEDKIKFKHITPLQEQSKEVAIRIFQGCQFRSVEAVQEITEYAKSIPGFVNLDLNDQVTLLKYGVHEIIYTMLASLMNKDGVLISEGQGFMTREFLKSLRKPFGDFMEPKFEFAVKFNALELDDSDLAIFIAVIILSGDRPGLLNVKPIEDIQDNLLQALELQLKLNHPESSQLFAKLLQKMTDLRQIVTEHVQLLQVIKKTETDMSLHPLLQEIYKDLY
# Procedure, shortened: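 HEK293 UAS-bla reporter line, 1% charcoal/dextran FBS; titration, 16 h, 37 C; CCF4 loading 2 h RT; fluorescence 460/530 nm. Normalized to rosiglitazone 2 uM = 100%, DMSO = 0%.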
# [3] = target: Peroxisome proliferator-activated receptor gamma (Homo sapiens) (UniProt P37231); assay: qHTS assay for small molecule antagonists of peroxisome proliferator-activated receptor gamma signaling (AID 588537; active = well fitted inhibition curve with a large enough effect in the signal ratio, with a control signal flat, not every such curve was filed as active; the % refers to the signal ratio;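 note: reporter cells co-stimulated with 50 nM rosiglitazone agonist during compound treatment; % of control where 0% means no effect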); conditions: HEK293 PPARg-UAS-bla, beta-lactamase ratio, antagonist mode; series mostly up to 76.8 µM
# Procedure, shortened: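 PPAR-gamma-UAS-bla HEK293 cells (3000/well, 1% charcoal/dextran-stripped FBS) were preincubated 6-6.5 h at 37 C, given titrated compounds, then stimulated with 50 nM rosiglitazone for 16 h. Beta-lactamase activity was read with CCF4 dye; IC50 came from Hill fits.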
# [4] = target: Thyroid hormone receptor beta (Homo sapiens) (UniProt P10828); assay: qHTS assay for small molecule antagonists of thyroid hormone receptor beta signaling (AID 588547; active = well fitted inhibition curve with a large enough effect in the signal ratio, with a control signal flat, not every such curve was filed as active; the % refers to the signal ratio;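 note: cells stimulated with 0.4 nM T3 agonist during compound exposure; % is set by controls: 0 for no effect and ±100 for the full control effect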); conditions: TR-UAS-bla HEK293, beta-lactamase ratio, antagonist mode, 18 h
# Sequence of Thyroid hormone receptor beta (Homo sapiens) (P10828 whole entry, looked up): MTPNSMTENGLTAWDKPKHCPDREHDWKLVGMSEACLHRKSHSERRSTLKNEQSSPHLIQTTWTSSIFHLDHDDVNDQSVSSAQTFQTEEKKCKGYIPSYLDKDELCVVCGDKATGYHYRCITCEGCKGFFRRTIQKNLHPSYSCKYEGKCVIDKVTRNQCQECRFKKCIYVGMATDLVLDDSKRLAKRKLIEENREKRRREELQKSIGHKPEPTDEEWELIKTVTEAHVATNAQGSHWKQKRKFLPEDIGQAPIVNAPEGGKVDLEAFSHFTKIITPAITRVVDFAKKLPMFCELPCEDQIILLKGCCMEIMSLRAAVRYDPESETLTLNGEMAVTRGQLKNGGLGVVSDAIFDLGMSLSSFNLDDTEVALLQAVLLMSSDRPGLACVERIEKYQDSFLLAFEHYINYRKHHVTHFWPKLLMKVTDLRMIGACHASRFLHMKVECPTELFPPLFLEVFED
# Procedure, shortened: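 TR-UAS-bla GripTite HEK293 cells in 2% charcoal/dextran FBS medium were preincubated 4 h at 37 C, given compound (0.59 nM to 92 uM) plus 0.4 nM T3 (final) for 18 h, then CCF4 for 2 h at RT; Hill fit gave IC50.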
# [5] = qHTS assay for small molecule agonists of the antioxidant response element (ARE) signaling pathway (AID 651741; active = well fitted activation curve with a large enough effect in the signal ratio; the % refers to the signal ratio; note: potency is the fitted concentration of half-maximal effect; for activation: % of control where 0% means no effect); conditions: HepG2 ARE-bla reporter, beta-lactamase FRET ratio, 16 h; series mostly up to 96 µM
# Procedure, shortened: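 ARE-bla HepG2 cells (beta-lactamase reporter under ARE control) were plated at 2,000 cells/well, preincubated 5 h at 37 C/5% CO2, then treated with DMSO-dissolved compounds for 16 h at 37 C; LiveBLAzer B/G FRET substrate added, fluorescence read after 2 h at room temperature.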
# [6] = target: Bile acid receptor (Homo sapiens) (UniProt Q96RI1); assay: qHTS assay for small molecule antagonists of farnesoid X receptor signaling (AID 588526; calls by dose curve; note: % is set by controls: 0 for no effect and ±100 for the full control effect); conditions: HEK293T FXR-UAS-bla, beta-lactamase ratio, antagonist mode; series mostly up to 76.7 µM
# Sequence of Bile acid receptor (Homo sapiens) (Q96RI1 whole entry, looked up): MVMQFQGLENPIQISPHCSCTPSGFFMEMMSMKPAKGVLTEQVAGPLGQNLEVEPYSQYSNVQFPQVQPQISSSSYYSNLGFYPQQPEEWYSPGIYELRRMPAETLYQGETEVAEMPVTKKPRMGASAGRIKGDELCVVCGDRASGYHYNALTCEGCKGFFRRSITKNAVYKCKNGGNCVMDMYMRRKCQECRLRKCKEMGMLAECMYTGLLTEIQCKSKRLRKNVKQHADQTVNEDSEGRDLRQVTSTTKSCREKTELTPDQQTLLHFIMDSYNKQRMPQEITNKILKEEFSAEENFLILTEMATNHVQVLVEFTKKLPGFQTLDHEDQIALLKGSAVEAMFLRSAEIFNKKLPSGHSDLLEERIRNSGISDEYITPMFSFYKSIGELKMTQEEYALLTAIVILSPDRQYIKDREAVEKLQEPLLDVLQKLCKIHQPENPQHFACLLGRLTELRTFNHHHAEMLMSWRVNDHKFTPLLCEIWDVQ
# Procedure, shortened: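 Concentration-response titrations were fitted to the Hill equation for half-maximal inhibition and maximal response, with data normalised to 50 uM chenodeoxycholic acid and DMSO control wells. Cells: FXR-UAS-bla HEK293T, dialyzed FBS.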
# [7] = target: Vitamin D3 receptor (Homo sapiens) (UniProt P11473); assay: qHTS for Inhibitors of the vitamin D receptor (VDR): Hit Validation in Primary Screen (AID 602199); conditions: VDR-coactivator inhibition assay, qHTS confirmation; note: potency is the fitted concentration of half-maximal effect
# Sequence of Vitamin D3 receptor (Homo sapiens) (P11473 whole entry, looked up): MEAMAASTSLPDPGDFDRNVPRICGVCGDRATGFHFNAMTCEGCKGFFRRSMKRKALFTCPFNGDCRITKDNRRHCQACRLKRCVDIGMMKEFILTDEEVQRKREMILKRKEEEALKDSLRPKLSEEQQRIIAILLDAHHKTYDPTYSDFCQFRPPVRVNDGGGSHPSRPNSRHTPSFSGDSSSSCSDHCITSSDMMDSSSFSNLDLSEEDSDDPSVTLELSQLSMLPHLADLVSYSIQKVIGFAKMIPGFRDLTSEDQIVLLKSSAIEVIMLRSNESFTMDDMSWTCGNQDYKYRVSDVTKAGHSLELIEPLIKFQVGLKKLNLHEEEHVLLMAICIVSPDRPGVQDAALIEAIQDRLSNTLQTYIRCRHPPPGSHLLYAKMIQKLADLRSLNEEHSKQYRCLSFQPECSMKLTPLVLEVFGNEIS
# Procedure, shortened: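 Fluorescence polarization assay of VDR binding to Alexa 647-labelled SRC2-3 coactivator peptide: 800nM VDR with 5uM LG19078 agonist, compounds, 2 h at room temperature, read Ex 620 nm/Em 688 nm.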
# [8] = qHTS for Inhibitors of the vitamin D receptor (VDR): Hit Validation using a Texas Red Assay (AID 602201); conditions: VDR coregulator binding, Texas Red fluorescence polarization, agonist-bound VDR ligand-binding domain; series mostly up to 57.1 µM; note: potency is the fitted concentration of half-maximal effect
# Procedure, shortened: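 Fluorescence polarization (Ex 595/Em 615 nm) of Texas Red (7 nM) with 1.5 uM VDR-LBD and LG19078 (final concentrations). Compounds were incubated for 2 hours at room temperature.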
smiles,measurement,setting,value
CC(C)Nc1nc(N)nc(Cl)n1,activation,[1],-6.58% and -7.33%
same,outcome,[2],inactive
same,Potency,[3],inactive
same,activity change % (negative = inhibition),[4],-8.47% and 11%
same,Potency,[5],inactive
Cc1ccc2c(c1)C(=O)OC2=O,activation,[1],-1.62%
same,outcome,[2],inactive
same,Potency,[3],inactive
same,activity change % (negative = inhibition),[4],-5.6%
same,Potency,[5],inactive
CCOCCOCCOCCO,Potency,[6],inactive
same,outcome,[2],inactive
same,Potency,[3],inactive
same,activity change % (negative = inhibition),[4],8.91%
same,Potency,[5],inactive
CCCCCCCCCC(=O)OC,Potency,[6],inactive
same,outcome,[2],inactive
same,Potency,[3],inactive
C=CCOc1nc(OCC=C)nc(OCC=C)n1,activation,[1],-1.63%
same,outcome,[2],inactive
same,activity change % (negative = inhibition),[4],11.9%
CCCCC(CC)COC(=O)/C=C\C(=O)OCC(CC)CCCC (stereo not given),activation,[1],-2.45%
COC(=O)c1ccc(I)cc1S(=O)(=O)NC(=O)Nc1nc(C)nc(OC)n1,activation,[1],7.01%
same,outcome,[2],inactive
same,Potency,[3],inactive
same,activity change % (negative = inhibition),[4],-17%
same,Potency,[5],inactive
CCCCCCCCCCCC(=O)OC,activation,[1],-11.5%
same,Potency,[5],24.3 µM (active)
OCCOCCOCCOCCOCCO,outcome,[2],inactive
same,Potency,[3],inactive
same,activity change % (negative = inhibition),[4],-16.4%
same,Potency,[5],inactive
CCNc1nc(NC(C)CC)nc(OC)n1 (stereo not given),activation,[1],-21%
same,outcome,[2],inactive
same,Potency,[5],inactive
COC(=O)c1ccc(CNS(C)(=O)=O)cc1S(=O)(=O)NC(=O)Nc1nc(OC)cc(OC)n1,activation,[1],-4.55%
same,Potency,[3],inactive
Cc1cc(Cc2cc(C)cc(C(C)(C)C)c2O)c(O)c(C(C)(C)C)c1,activation,[1],20.3%
same,Potency,[5],48.6 µM (active)
COCCOCCOCCOC,outcome,[2],inactive
same,Potency,[3],inactive
same,activity change % (negative = inhibition),[4],2.02%
S=C(S)NCCNC(=S)S,Potency,[3],inactive
same,activity change % (negative = inhibition),[4],-7.47%
CCCCCCCCCCCC[N+](C)(C)C,activation,[1],-4.8%
same,Potency,[5],19.3 µM (active)
CS(=O)(=O)c1ccc(Cl)cc1,activity change % (negative = inhibition),[4],-10.2%
same,Potency,[5],inactive
Brc1ccc(Oc2ccc(Br)cc2)cc1,activity change % (negative = inhibition),[4],11%
CCCCC(CC)COC(=O)CS (stereo not given),activation,[1],8.21%
same,activity change % (negative = inhibition),[4],1.03%
Oc1ccc(Nc2ccccc2)cc1,activation,[1],-7.61%
same,activity change % (negative = inhibition),[4],-3.3%
same,Potency,[5],24.3 µM (active)
O=[N+]([O-])c1ccc(O)cc1C(F)(F)F,activation,[1],-7.74%
same,Potency,[3],inactive
same,Potency,[5],34.4 µM (active)
CC(C)CCCCCCCCCCCCCCC(=O)O,outcome,[2],inactive
C=C(C)C(=O)OCCOCCOCCOC(=O)C(=C)C,activation,[1],9.85%
same,outcome,[2],inactive
same,Potency,[3],inactive
same,activity change % (negative = inhibition),[4],-12.3%
S=C([S-])NCCNC(=S)[S-].[Mn+2],Potency,[3],inactive
same,activity change % (negative = inhibition),[4],-12.7%
CC(C)CCCCOC(=O)c1ccccc1C(=O)OCCCCC(C)C,outcome,[2],inactive
same,Potency,[3],inactive
Clc1nc(Cl)c(Cl)c(Cl)c1Cl,outcome,[2],inactive
same,Potency,[3],inactive
same,activity change % (negative = inhibition),[4],-13.1%
same,Potency,[5],17.2 µM (active)
CC[C@H](C)C1O[C@]2(C=C[C@@H]1C)C[C@@H]1C[C@@H](C/C=C(\C)[C@@H](O[C@H]3C[C@H](OC)[C@@H](O[C@H]4C[C@H](OC)[C@H](NC(C)=O)[C@H](C)O4)[C@H](C)O3)[C@@H](C)/C=C/C=C3\CO[C@@H]4[C@H](O)C(C)=C[C@@H](C(=O)O1)[C@]34O)O2 (stereo not given in full),activation,[1],-14.6%
CC/C(=C(\c1ccc(O)cc1)c1ccc(OCCN(C)C)cc1)c1ccccc1,activation,[1],-2.75%
C[C@]12CC[C@@H]3c4ccc(O)cc4CC[C@H]3[C@@H]1CC[C@H]2O,activation,[1],-4.59%
same,outcome,[2],inactive
same,activity change % (negative = inhibition),[4],-9.59%
same,Potency,[5],inactive
CCCCCCCCCCCCCCC,activity change % (negative = inhibition),[4],5.8%
O=C(Cl)c1cccc(C(=O)Cl)c1,outcome,[2],inactive
same,Potency,[3],inactive
same,activity change % (negative = inhibition),[4],-4.29%
same,Potency,[5],inactive
COCCOCCOCCO,activation,[1],2.13%
O=C(O)c1cc(O)c2ccccc2c1O,activation,[1],-13.3%
same,Potency,[5],7.7 µM (active)
CCCCCCC(O)CCCCCCCCCCC(=O)OC (stereo not given),activation,[1],-20.2%
same,activity change % (negative = inhibition),[4],-2.76%
same,Potency,[5],inactive
C=C(C)C(=O)OCCC[Si](Cl)(Cl)Cl,outcome,[2],inactive
same,Potency,[3],inactive
O=C=NC1CCC(CC2CCC(N=C=O)CC2)CC1 (stereo not given),activation,[1],-3.36%
same,Potency,[3],inactive
same,Potency,[5],inactive
CCCCCOC(=O)COc1cc(N2C(=O)C3=C(CCCC3)C2=O)c(F)cc1Cl,activation,[1],3.85%
same,activity change % (negative = inhibition),[4],4.65%
Nc1ccc(Nc2ccccc2)cc1,outcome,[2],inactive
same,Potency,[5],30.6 µM (active)
CCOCCOCCOCC,outcome,[2],inactive
same,Potency,[3],inactive
same,activity change % (negative = inhibition),[4],-11.8%
CCCCCCCCCCCCN,activation,[1],-4.12%
same,activity change % (negative = inhibition),[4],-7.43%
CCCCCCCCCCCCCCN(C)C,activation,[1],12.5%
same,outcome,[2],inactive
same,Potency,[5],inactive
c1ccc2c(c1)ccc1c3ccccc3ccc21,outcome,[2],inactive
same,Potency,[3],inactive
same,activity change % (negative = inhibition),[4],1.89%
CC(C)C[C@H](NC(=O)OCC1c2ccccc2-c2ccccc21)C(=O)O,activation,[1],-5.5%
same,Potency,[3],inactive
same,activity change % (negative = inhibition),[4],-4.45%
CCCCC(CC)CN1C(=O)C2C3C=CC(C3)C2C1=O (stereo not given),activation,[1],-12.6%
same,outcome,[2],inactive
same,Potency,[3],inactive
same,activity change % (negative = inhibition),[4],4.69%
CC(C)CC(C)(O)C#CC(C)(O)CC(C)C (stereo not given),outcome,[2],inactive
same,Potency,[3],inactive
same,activity change % (negative = inhibition),[4],20.8%
same,Potency,[5],inactive
O=c1oc(=O)c2cc3c(=O)oc(=O)c3cc12,activity change % (negative = inhibition),[4],-2.54%
same,Potency,[5],inactive
S=C([S-])NCCNC(=S)[S-].S=C([S-])NCCNC(=S)[S-].[Mn+2].[Zn+2],outcome,[2],inactive
C[C@@H](NC(=O)OC(C)(C)C)c1nnc(S(=O)(=O)Cc2ccccc2)o1,Potency,[7],11.2 µM (active)
same,Potency,[8],11.2 µM (active)
CCCCS(=O)(=O)c1oc(-c2cccs2)nc1S(=O)(=O)c1ccccc1,Potency,[7],2.24 µM (active)
